In the library only some 10% were active in any assay of this set; here they are far more common.
RORg inh: qHTS for inhibitors of ROR gamma transcriptional activity; Nuclear receptor ROR-gamma (Mus musculus), P51450; Drosophila S2 Gal4-RORgamma UAS-luciferase reporter, 20 h; Potency, µM (doses to about 53.6 µM), most hits filed as inhibitors; 310,000 tested, 5.4% active; AID 2551, 2010; further: nearly all actives have a fitted effect of over 60% in size
Target sequence (P51450 whole entry, looked up, the tested form may be a part): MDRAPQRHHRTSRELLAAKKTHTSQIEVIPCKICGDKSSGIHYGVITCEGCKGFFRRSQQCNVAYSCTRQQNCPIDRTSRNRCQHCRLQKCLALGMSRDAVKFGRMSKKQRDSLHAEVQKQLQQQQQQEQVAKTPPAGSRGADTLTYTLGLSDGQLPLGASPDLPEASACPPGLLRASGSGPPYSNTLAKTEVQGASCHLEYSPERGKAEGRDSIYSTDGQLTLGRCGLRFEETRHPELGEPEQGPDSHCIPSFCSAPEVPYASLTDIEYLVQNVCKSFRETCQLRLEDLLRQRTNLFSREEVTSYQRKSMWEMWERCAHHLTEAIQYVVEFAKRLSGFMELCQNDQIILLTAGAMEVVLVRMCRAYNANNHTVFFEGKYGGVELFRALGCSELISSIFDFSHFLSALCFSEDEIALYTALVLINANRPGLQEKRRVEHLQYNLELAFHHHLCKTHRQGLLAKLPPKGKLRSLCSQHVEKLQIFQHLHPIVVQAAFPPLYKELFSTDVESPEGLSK
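Luciferase reporter read in Schneider cells carrying Gal4-RORγ (mouse) and UAS-Photinus luciferase; cells given compound 1 h before 700 uM copper sulfate induction, then incubated 20 h at ambient temperature.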
SW480 rereplic: A quantitative high throughput screen for small molecules that induce DNA re-replication in SW480 colon adenocarcinoma cells; Potency, µM (highest dose often 46.1 µM), usual class: activators; AID 624297, 2012; 340,000 tested, 1.8% active; SW480 DNA re-replication, Hoechst DNA content imaging, 48 h; further: nearly all actives have a fitted effect of over 55% in size
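First, 250 cells per well were seeded. Next, compound or vehicle (23 nL) was pinned in, plates sat 48 hr at 37 C. Finally Hoechst was added for 40 min before fluorescence scanning.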
KB-V1 cytotox: qHTS assay for MDR1-selective chemotherapeutics: Primary screen using the drug-selected MDR subline cells KB-V1 | KB-V1 MDR cells viability, CellTiter-Glo, 72 h | Potency, µM (top dose mostly 46.1 µM), actives largely listed as cytotoxic | 400,000 tested, 3.4% active; further: nearly all actives have a fitted effect of over 60% in size
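In this primary screen, KB-V1 cells overexpressing P-gp are incubated with library compounds (lowest to highest concentration) for 72 h at 37 degrees C before a luminescent ATP viability read.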
KB-3-1 tox: qHTS assay for MDR1-selective chemotherapeutics: Primary screen using the parental adenocarcinoma cell KB-3-1. KB-3-1 viability, CellTiter-Glo ATP luminescence, 72 h. Potency, µM (series often up to 46.1 µM), hits mostly cytotoxic. 400,000 tested, 1.4% active; further: nearly all actives have a fitted effect of over 60% in size
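Parental KB-3-1 viability, qHTS format: 72 h compound exposure, 37 °C; CellTiter-Glo; media-only wells and DMSO plates as controls; concentration-effect fits on corrected data.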
MCF10A rereplic: A quantitative high throughput screen for small molecules that induce DNA re-replication in MCF 10a normal breast cells; MCF 10A DNA re-replication, Hoechst nuclear intensity, 48 h; AID 624296, 2012; Potency, µM (top dose mostly 46.1 µM), hits mostly activators; 350,000 tested, 2.9% active; further: nearly all actives have a fitted effect of over 50% in size
VP16 counter: VP16 counterscreen qHTS for inhibitors of ROR gamma transcriptional activity. Drosophila S2 Gal4-VP16 UAS-luciferase, luminescence, 20 h. Potency, µM (titrated, usually from 53.6 µM), hits mostly inhibitors. 310,000 tested, 3.5% active. AID 2546, 2010;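 further: Gal4-VP16 expression switched on by copper sulfate through the metallothionein promoter; nearly all actives have a fitted effect of over 50% in size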
Of the large screens only hits and unclear results are named; the others gave an inactive call; ! = a repeat was not active. The call rests on the fitted dose curve; in most records, active means well fitted curve in the direction sought with a large enough effect; inconclusive means small, poorly fitted or top-dose-only effect, or another doubt; inactive means no such curve, though single readings can be large; an effect the other way counts as inactive or inconclusive.

COc1ccc(CCNC(=O)CCc2c(C)nc3c(c(C)nn3-c3ccc(C)c(C)c3)c2C)cc1OC	none (no result: RORg inh, SW480 rereplic, MCF10A rereplic, VP16 counter)
CCOC(=O)c1c(-c2ccc(-c3ccccc3)cc2)csc1NC(=O)c1cccc(N2C(=O)CCC2=O)c1	KB-V1 cytotox inconclusive
Oc1ccc(CN2CCC(Cc3ccccc3)CC2)c2cccnc12	RORg inh 2.2µM, SW480 rereplic 2.9µM, KB-V1 cytotox inconclusive, KB-3-1 tox 23µM, MCF10A rereplic inconclusive, VP16 counter 4.5µM
COc1cccc(/C=N/NC(=O)C(=O)NCc2ccco2)c1O	RORg inh 4µM, KB-V1 cytotox inconclusive, VP16 counter 6.3µM
O=C(NC(=S)Nc1nc(-c2cccc([N+](=O)[O-])c2)cs1)c1cc(Cl)ccc1Cl	RORg inh inconclusive, SW480 rereplic inconclusive, KB-V1 cytotox inconclusive, MCF10A rereplic inconclusive
C=CCNC(=S)/N=c1/ccccn1CC	RORg inh 10µM
Cc1ccccc1NC(=O)c1sc2nc3c(c(-c4ccco4)c2c1N)CCC3	RORg inh inconclusive, SW480 rereplic 9.2µM, MCF10A rereplic inconclusive
COc1ccc2cc(C#N)c(SCC(=O)Nc3nonc3C)nc2c1	SW480 rereplic inconclusive
CC1CCCCN1CC(O)COCCC12CC3CC(CC(C3)C1)C2 (stereo not given)	SW480 rereplic inconclusive, KB-V1 cytotox inconclusive, KB-3-1 tox 16µM
CNC(=O)c1[nH]cnc1C(=O)Nc1ccccc1C	RORg inh 11.2µM, VP16 counter 7.94µM
CC(C)C(NC(=O)c1ccccc1)C(=O)OCC(=O)N1CCCCC1 (stereo not given)	none (no result: RORg inh, VP16 counter)
CCNc1ncc2nc(-c3ccc(F)cc3)c(=O)n(C)c2n1	none (no result: SW480 rereplic, KB-V1 cytotox, KB-3-1 tox, MCF10A rereplic)
O=C(CCc1nc2cccnc2n1Cc1cccs1)Nc1cccc(Cl)c1	none (no result: RORg inh, SW480 rereplic, MCF10A rereplic, VP16 counter)
CC1=Nc2ccc(C)cc2/C1=C/c1c(N)n2c(S(=O)(=O)C(C)C)nsc2nc1=O	MCF10A rereplic inconclusive
Cc1ccc(NC(=S)Nc2ccc(S(=O)(=O)Nc3ncccn3)cc2)c(C)c1	RORg inh 13µM, KB-V1 cytotox inconclusive
CC(C)(C)c1ccc(C(=O)Nc2cc(-c3ccccc3)nn2-c2ccccc2)cc1	none (no result: RORg inh, SW480 rereplic, MCF10A rereplic, VP16 counter)
CN[C@@H](CCCN=C(N)N)C(=O)N[C@@H](CCCCN)C(=O)N1CCC[C@H]1C(=O)N[C@@H](Cc1c[nH]c2ccccc12)C(=O)N[C@H](C(=O)N[C@H](CC(C)C)C(=O)O)C(C)(C)C	none (no result: SW480 rereplic, KB-V1 cytotox, KB-3-1 tox, MCF10A rereplic)
CCOc1ccccc1CNC(=O)c1ccc(Cn2c(SCc3ccccc3)nc3cccnc32)cc1	KB-3-1 tox inconclusive (no result: RORg inh, SW480 rereplic, MCF10A rereplic, VP16 counter)
CCc1ccc(/C=N/NC(=O)c2cc(C)on2)s1	RORg inh 5.6µM, VP16 counter 5.6µM
Cn1ncc(Cl)c1C(=O)NC(=S)Nc1sc2c(c1C#N)CCCCC2	RORg inh 11µM, KB-V1 cytotox inconclusive, KB-3-1 tox inconclusive, VP16 counter inconclusive
Clc1ccccc1CNCC1CCC(CNCc2ccccc2Cl)CC1 (stereo not given)	none (no result: SW480 rereplic, KB-V1 cytotox, KB-3-1 tox, MCF10A rereplic)
Cc1ccc(N2C(=O)CS(=O)(=O)C23C(=O)N(Cc2ccc(Cl)cc2)c2ccccc23)cc1C (stereo not given)	KB-V1 cytotox inconclusive (no result: RORg inh, SW480 rereplic, MCF10A rereplic, VP16 counter)
COc1ccc(Nc2nc(NC(C)(C)C)nc(N3CCCC3)n2)c(OC)c1	RORg inh inconclusive, SW480 rereplic inconclusive, KB-V1 cytotox 18µM, MCF10A rereplic inconclusive, VP16 counter inconclusive
NC(=S)NN=C1c2ccccc2-c2ccccc21	RORg inh 1.3µM, VP16 counter 4µM
COC(=O)C1CCN(C(=O)C2CCN(C(=O)[C@@H](NS(=O)(=O)c3ccc(C)cc3)C(C)C)CC2)CC1	RORg inh 1.1µM, VP16 counter inconclusive
COc1ccc(Cn2c(/C=C/c3ccccc3)nc3ccccc32)cc1	RORg inh 7.1µM, SW480 rereplic inconclusive, KB-V1 cytotox 13µM, KB-3-1 tox inconclusive, MCF10A rereplic inconclusive, VP16 counter inconclusive
CC(/C=N/n1c(COc2ccccc2)n[nH]c1=S)=C\c1ccccc1	RORg inh 2.51µM, MCF10A rereplic inconclusive, VP16 counter inconclusive
Cn1c(=O)c2c(ncn2CC(=O)OCC(=O)c2ccc(Br)cc2)n(C)c1=O	none (no result: RORg inh, SW480 rereplic, MCF10A rereplic, VP16 counter)
Cc1cccc(N2C(=O)C(Oc3ccc(Cl)cc3Cl)C2C=O)c1C (stereo not given)	SW480 rereplic inconclusive, KB-V1 cytotox inconclusive, KB-3-1 tox inconclusive, MCF10A rereplic 18µM, VP16 counter inconclusive
CCc1cccc2c(C(O)(c3c[nH]c4c(CC)cccc34)c3c[nH]c4c(CC)cccc34)c[nH]c12	none (no result: RORg inh, SW480 rereplic, MCF10A rereplic, VP16 counter)
CC(C)=C1CCC(C)CC1=O (stereo not given)	none (no result: SW480 rereplic, KB-V1 cytotox, KB-3-1 tox, MCF10A rereplic)
CCOC(=O)[C@]12CCCC=C1N(Cc1ccc3c(c1)OCO3)C(=O)[C@H](CC(=O)NCCC(C)C)C2	none (no result: RORg inh, SW480 rereplic, MCF10A rereplic, VP16 counter)
CC(=O)c1ccc(Oc2cc(C)nc(NCc3ccccc3)n2)cc1	RORg inh inconclusive, KB-V1 cytotox 16µM, KB-3-1 tox inconclusive
C=CCn1c(-c2cccc(OCC)c2)n[nH]c1=S	RORg inh 5µM, VP16 counter 18µM
CC(C)C[C@@H](C(=O)N[C@@H](Cc1c[nH]c2ccccc12)C(N)=O)N1C[C@]2(CCCN2C(=O)[C@H](Cc2ccccc2)NC(=O)[C@H](Cc2ccccc2)NC(=O)[C@H](CCC(N)=O)NC(=O)[C@H](CCC(N)=O)NC(=O)[C@@H]2CCCN2C(=O)[C@H](CCCCN)NC(=O)[C@@H]2CCCN2C(=O)[C@@H](N)CCCNC(=N)N)CC1=O	none (no result: SW480 rereplic, KB-V1 cytotox, KB-3-1 tox, MCF10A rereplic)
CCC1CSC(Nc2ccc(C(=O)/C=C/c3cccc(C)c3)cc2)=N1 (stereo not given)	SW480 rereplic inconclusive, KB-3-1 tox inconclusive, MCF10A rereplic 16µM, VP16 counter inconclusive
CCCCN1CC(COCc2ccccc2)Oc2cccc(Oc3ccc(OC)cc3)c2S1(=O)=O (stereo not given)	none (no result: RORg inh, VP16 counter)
CSc1cccc(NS(=O)(=O)c2ccc3[nH]cc(C(=O)N4CCCC4)c(=O)c3c2)c1	none (no result: RORg inh, SW480 rereplic, MCF10A rereplic, VP16 counter)
O=C1N/C(=N\N=C\c2cccs2)SC1Cc1cccc(Cl)c1 (stereo not given)	RORg inh 0.5µM, SW480 rereplic inconclusive, KB-V1 cytotox inconclusive, KB-3-1 tox inconclusive, MCF10A rereplic 2.9µM, VP16 counter 0.71µM
Cc1ccc(S(=O)(=O)N(c2cccc(C(F)(F)F)c2)C2C=CS(=O)(=O)C2)cc1 (stereo not given)	SW480 rereplic inconclusive, MCF10A rereplic 23µM
NC(=O)/C=C\C(=O)Nc1cccc(C(F)(F)F)c1	RORg inh inconclusive, VP16 counter 13µM
COc1cc2sc3ccc(C#CC4(O)CCCCC4)cc3c(=O)c2cc1OC	SW480 rereplic inconclusive, MCF10A rereplic 9.2µM (no result: RORg inh, VP16 counter)
Cc1nc(N/N=C\c2ccc3c(c2)OCO3)sc1C	VP16 counter inconclusive
COc1cccc(C2CCCN2Cc2nc(-c3sccc3C)oc2C)c1 (stereo not given)	RORg inh 28µM
CC(c1nc2ccccc2n1Cc1ccccc1)N1CCCCC1 (stereo not given)	RORg inh 14µM, MCF10A rereplic inconclusive, VP16 counter inconclusive
COc1ccc(-c2nc(-c3ccccc3)c(-c3cccs3)[nH]2)cc1OC	VP16 counter inconclusive
O=C(NN=C1c2ccccc2-c2ccccc21)c1ccccc1Br	RORg inh 7.1µM, VP16 counter 10µM
COc1ccc(CCNC(=S)NC(=O)c2ccccc2)cc1OC	RORg inh 4.5µM, VP16 counter 7.1µM
COCCN1CC(=O)N(c2cccc(C)c2C)C(c2ccc(Cl)cc2)C1=O (stereo not given)	none
CCC/C=C(\CCC)C(NS(C)(=O)=O)c1ccccc1 (stereo not given)	none (no result: SW480 rereplic, KB-V1 cytotox, KB-3-1 tox, MCF10A rereplic)
CC1(C)CC2(CC(c3ccccc3)Oc3cc(O)ccc32)NC(=S)N1 (stereo not given)	RORg inh 8.9µM, VP16 counter 8.9µM
Cc1cccc(OCCn2c(-c3ccco3)nc3ccccc32)c1	RORg inh 16µM, SW480 rereplic 6.5µM
COc1ccc(/C=N/NC(=O)C2C(=O)NCC2c2ccccc2)c(OC)c1 (stereo not given)	none

Screening data as filed in PubChem.
